This passage reports outcome and AC50 results from PubChem BioAssay (EPA / NIEHS).

Results filed as inconclusive are left out. Activity calls are given as the source filed them. Rule for the calls, unless noted: active = hit-call score of the fitted dose curve at least 0.9, where 1 is the maximum; inconclusive = response in the unintended direction; inactive = score below 0.9.

A short description of test [1]: ATG_VDRE_CIS: Attagene CIS-FACTORIAL HepG2 Assay for human Vitamin D Receptor Element (VDRE) (AID 2282968; active = hit-call score of the fitted dose curve at least 0.9, where 1 is the maximum; inactive = score below 0.9). The settings on record: HepG2 VDRE cis-reporter transcription, actives raise or lower the signal. In short, it runs like this:
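Compounds were applied for 24 h to HepG2 cells transfected with promoter-regulated reporter units. Total RNA was reverse-transcribed, and reporter amplicons were fluorescently labelled and sized by capillary electrophoresis.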

The target of test [2] is Nuclear receptor subfamily 1 group I member 3 (Homo sapiens) (UniProt Q14994). The experiment in a line: ATG_CAR_TRANS: Attagene TRANS-FACTORIAL HepG2 Assay for human Constitutive Androstane Receptor (CAR) (AID 2282969).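 Note: activators raise reporter mRNA above DMSO so AC50 marks induction.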 The following applies: HepG2 Attagene TRANS-FACTORIAL CAR reporter. Put shortly: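 Transiently transfected HepG2, multiplex TRANS reporters (CAR-Gal4 chimera driving GAL4-UAS reporter). 24 h dosing. Readout: reporter transcript by RT-PCR + capillary electrophoresis, fluorescence intensity; positive direction vs DMSO.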
Chain of Nuclear receptor subfamily 1 group I member 3 (Homo sapiens) (Q14994 whole entry, looked up, the tested form may be a part): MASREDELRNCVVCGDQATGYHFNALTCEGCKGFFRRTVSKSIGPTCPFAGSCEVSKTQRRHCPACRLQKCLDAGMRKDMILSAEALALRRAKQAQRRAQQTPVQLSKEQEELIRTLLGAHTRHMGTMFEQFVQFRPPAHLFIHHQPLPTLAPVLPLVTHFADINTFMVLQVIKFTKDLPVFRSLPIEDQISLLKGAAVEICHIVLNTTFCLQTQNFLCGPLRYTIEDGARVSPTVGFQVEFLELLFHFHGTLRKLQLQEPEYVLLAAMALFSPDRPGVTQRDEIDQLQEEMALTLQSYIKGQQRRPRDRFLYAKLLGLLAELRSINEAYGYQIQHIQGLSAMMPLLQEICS

In test [3] the target is X-box-binding protein 1 (Homo sapiens) (UniProt P17861). Nature of the test: ATG_Xbp1_CIS: Attagene CIS-FACTORIAL HepG2 Assay for human X-box Binding Protein 1 (XBP1) (AID 2282972; active = hit-call score of the fitted dose curve at least 0.9, where 1 is the maximum; inactive = score below 0.9). The settings on record: HepG2 XBP1 cis-element reporter, Attagene multiplex; actives raise or lower the signal. In short, it runs like this:
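Human hepatoma HepG2, cis-element reporter system, 24 h treatment; mRNA quantified by RT-PCR/CE fluorescence; fit relative to DMSO.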

The nature of test [4]: ATG_GAL4_TRANS: Attagene TRANS-FACTORIAL HepG2 Assay for GAL4 (Internal Marker) (AID 2282976). The settings on record: HepG2 Attagene TRANS GAL4 internal marker reporter. In short, it runs like this:
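In transfected human HepG2 liver cells dosed 24 h, GAL4 reporter mRNA serves as a baseline marker. Detection by RT-PCR with fluorescent capillary electrophoresis, activity fitted upward relative to DMSO.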

The target of test [5] is Bile acid receptor (Homo sapiens) (UniProt Q96RI1). Nature of the test: ATG_FXR_TRANS: Attagene TRANS-FACTORIAL HepG2 Assay for Farnesoid X Receptor (FXR) (AID 2282979).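 Note: hits raise reporter mRNA above DMSO so AC50 marks FXR activation.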 The following applies: HepG2 Attagene TRANS FXR-GAL4 reporter transcription. Put shortly:
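Reporter transcripts from transfected HepG2 cells were measured 24 h after dosing, using RT-PCR with capillary electrophoresis of 6-FAM-labelled fragments. The read-out reflects activity of exogenous FXR-Gal4 chimera on GAL4-UAS units, with induction relative to DMSO.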

Test [6] has as its target Oxysterols receptor LXR-alpha (Homo sapiens) (UniProt Q13133). The experiment in a line: ATG_LXRa_TRANS: Attagene TRANS-FACTORIAL HepG2 Assay for human Liver X Receptor alpha (LXRa) (AID 2282980). The settings on record: HepG2 Attagene TRANS reporter, LXRa transactivation. Put shortly: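 Chemical-induced reporter mRNA measured by RT-PCR with fluorescent labelling and capillary electrophoresis after 24 h dosing of transiently transfected HepG2 cells expressing exogenous NR-Gal4 chimeras; increases scored against DMSO baseline.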

In test [7] the target is Hepatocyte nuclear factor 4-alpha (Homo sapiens) (UniProt P41235). The experiment in a line: ATG_HNF4a_TRANS: Attagene TRANS-FACTORIAL HepG2 Assay for human Hepatocyte Nuclear Factor 4 alpha (HNF4a) (AID 2282982). The settings on record: HepG2 HNF4a transactivation reporter, mRNA readout. In short, it runs like this:
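Endpoint reflects transcriptional activation of a GAL4-UAS reporter by an HNF4a-GAL4 chimera in transfected HepG2 cells, 24 h post-dosing. Fluorescence from RT-PCR products separated by capillary electrophoresis; DMSO baseline.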

A short description of test [8]: ATG_M_06_TRANS: Attagene TRANS-FACTORIAL HepG2 Assay for M06 Transcription Factor (Internal Marker) (AID 2282983). The following applies: HepG2 Attagene TRANS M06 internal marker reporter. In short, it runs like this:
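Background-control reporter readout: after 24 h chemical exposure of transiently transfected HepG2 (GAL4-UAS reporter units), mRNA quantified by RT-PCR with fluorescent labeling and capillary electrophoresis. Gain-of-signal fitting against DMSO baseline.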

Test [9] deals with Transcriptional activator Myb (Homo sapiens) (UniProt P10242). The experiment in a line: ATG_Myb_CIS: Attagene CIS-FACTORIAL HepG2 Assay for human Myeloblastosis (Myb) Proto-Oncogene Transcription Factor (AID 2282986; active = hit-call score of the fitted dose curve at least 0.9, where 1 is the maximum; inactive = score below 0.9). The following applies: HepG2 Attagene CIS-FACTORIAL Myb reporter transcription; actives raise or lower the signal. In short, it runs like this:
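Reporter transcript levels, quantified by fluorescent RT-PCR and capillary electrophoresis, serve as the read-out. Transfected HepG2 cells carrying cis-promoter reporter units are dosed for 24 hours, and curves are fitted bidirectionally against DMSO controls.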

In test [10] the target is Nuclear respiratory factor 1 (Homo sapiens) (UniProt Q16656). Nature of the test: ATG_NRF1_CIS: Attagene CIS-FACTORIAL HepG2 Assay for human Nuclear Respiratory Factor 1 (NRF1) Orphan Gene (AID 2282987; active = hit-call score of the fitted dose curve at least 0.9, where 1 is the maximum; inactive = score below 0.9). The following applies: HepG2 NRF1 cis-element reporter, Attagene multiplex; actives raise or lower the signal. In short, it runs like this:
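Multiplexed cis-reporter assay, HepG2 cells, 24 h treatment. Total RNA → oligo(dT) RT → PCR with reporter-specific primers → 6-FAM primer extension → HpaI cut → CE. Bidirectional fit vs DMSO.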

Test [11] can be described thus: ATG_TGFb_CIS: Attagene CIS-FACTORIAL HepG2 Assay for human Transforming Growth Factor (TGF) (AID 2282967; active = hit-call score of the fitted dose curve at least 0.9, where 1 is the maximum; inactive = score below 0.9). The following applies: HepG2 Attagene CIS TGFb reporter, mRNA transcription; actives raise or lower the signal. In short, it runs like this: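 Multiplexed cis-reporter HepG2 system, 24 h treatment; mRNA induction read by fluorescence after RT-PCR and CE; DMSO negative control, bidirectional curve fitting.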

The target in test [12] is Steroid hormone receptor ERR1 (Homo sapiens) (UniProt P11474). The experiment in a line: ATG_ERRa_TRANS: Attagene TRANS-FACTORIAL HepG2 Assay for human Estrogen-Related Receptor alpha (ERRa) (AID 2282971). The following applies: HepG2 Attagene TRANS reporter, ERRa transactivation. Put shortly: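 Reporter transcripts from ERRa-Gal4 chimera activity measured in transiently transfected human HepG2 cells 24 hours after dosing, using RT-PCR with 6-FAM primer extension, HpaI digestion and capillary electrophoresis; DMSO is baseline.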

Test [13] can be described thus: ATG_M_19_TRANS: Attagene TRANS-FACTORIAL HepG2 Assay for M19 Transcription Factor (Internal Marker) (AID 2282974). The settings on record: HepG2 Attagene TRANS-FACTORIAL M19 internal marker reporter. Put shortly: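 Fluorescence of 6-FAM-labelled reporter cDNA fragments, separated by capillary electrophoresis, served as the readout. These derived from HepG2 cells carrying transfected GAL4-UAS reporter units after 24 h dosing, with DMSO as negative control.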

Test [14] deals with Glucocorticoid receptor (Homo sapiens) (UniProt P04150). Nature of the test: ATG_GR_TRANS: Attagene TRANS-FACTORIAL HepG2 Assay for human Glucocorticoid Receptor (GR) (AID 2282978).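 Note: activators score as hits since higher reporter transcript over DMSO is fitted.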 The settings on record: HepG2 Attagene TRANS GR reporter, mRNA transcription. In short, it runs like this: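 Fluorescent capillary-electrophoresis quantitation of reporter mRNA is the readout, taken 24 h after dosing human HepG2 cells carrying transiently transfected GAL4-UAS reporter units activated by chimeric NR-GAL4 fusions; activity scored as induction over DMSO.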
Chain of Glucocorticoid receptor (Homo sapiens) (P04150 whole entry, looked up, the tested form may be a part): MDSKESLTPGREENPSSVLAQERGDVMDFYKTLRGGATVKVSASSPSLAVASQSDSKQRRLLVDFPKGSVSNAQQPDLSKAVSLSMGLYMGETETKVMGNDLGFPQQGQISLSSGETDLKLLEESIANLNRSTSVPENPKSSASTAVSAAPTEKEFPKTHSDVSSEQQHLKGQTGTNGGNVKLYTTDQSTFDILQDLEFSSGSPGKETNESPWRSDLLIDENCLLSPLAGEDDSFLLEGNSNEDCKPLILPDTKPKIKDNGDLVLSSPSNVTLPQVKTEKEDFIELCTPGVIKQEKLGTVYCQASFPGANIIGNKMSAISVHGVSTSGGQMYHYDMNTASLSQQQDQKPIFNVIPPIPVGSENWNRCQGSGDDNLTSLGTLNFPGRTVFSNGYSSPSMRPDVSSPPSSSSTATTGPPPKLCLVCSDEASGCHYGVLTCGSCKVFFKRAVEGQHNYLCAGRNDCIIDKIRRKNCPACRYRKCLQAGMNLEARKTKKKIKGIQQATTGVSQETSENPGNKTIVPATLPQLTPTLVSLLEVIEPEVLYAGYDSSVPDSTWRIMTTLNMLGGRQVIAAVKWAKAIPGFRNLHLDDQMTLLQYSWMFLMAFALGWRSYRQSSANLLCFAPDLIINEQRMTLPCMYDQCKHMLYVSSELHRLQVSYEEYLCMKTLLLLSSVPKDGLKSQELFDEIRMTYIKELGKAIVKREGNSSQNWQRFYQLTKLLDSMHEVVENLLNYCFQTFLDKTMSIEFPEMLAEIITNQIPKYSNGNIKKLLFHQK

For test [15], the target named is Oxysterols receptor LXR-beta (Homo sapiens) (UniProt P55055). The experiment in a line: ATG_LXRb_TRANS: Attagene TRANS-FACTORIAL HepG2 Assay for human Liver X Receptor beta (LXRb) (AID 2282981). The settings on record: HepG2 Attagene TRANS GAL4-LXRb reporter, mRNA. In short, it runs like this: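 Multiplexed reporter assay, HepG2, 24 h dosing. Fluorescence of labelled RT-PCR products after capillary electrophoresis gives transcript level; positive fitting direction relative to DMSO.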
Chain of Oxysterols receptor LXR-beta (Homo sapiens) (P55055 whole entry, looked up, the tested form may be a part): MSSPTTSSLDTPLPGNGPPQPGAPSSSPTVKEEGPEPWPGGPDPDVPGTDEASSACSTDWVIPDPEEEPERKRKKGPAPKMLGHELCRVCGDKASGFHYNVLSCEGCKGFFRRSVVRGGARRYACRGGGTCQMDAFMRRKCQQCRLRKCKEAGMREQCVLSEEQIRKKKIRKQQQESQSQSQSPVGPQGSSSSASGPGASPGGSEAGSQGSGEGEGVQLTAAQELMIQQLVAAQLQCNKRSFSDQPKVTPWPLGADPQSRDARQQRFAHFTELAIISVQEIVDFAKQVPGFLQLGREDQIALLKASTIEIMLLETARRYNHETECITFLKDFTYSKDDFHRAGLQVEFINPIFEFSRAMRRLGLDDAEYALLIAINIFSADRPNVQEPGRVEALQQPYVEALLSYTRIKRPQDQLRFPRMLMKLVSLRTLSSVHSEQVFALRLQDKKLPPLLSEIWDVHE

Test [16] deals with Nuclear receptor subfamily 4 group A member 2 (Homo sapiens) (UniProt P43354). Nature of the test: ATG_NURR1_TRANS: Attagene TRANS-FACTORIAL HepG2 Assay for human Nuclear Receptor Related Protein 1 (NURR1) (AID 2282985). The following applies: HepG2 Attagene TRANS reporter, mRNA readout. Put shortly:
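Endpoint: reporter mRNA increase relative to DMSO. HepG2 cells transfected with reporter units, treated 24 h; RNA processed by RT-PCR, labelling, HpaI digestion and capillary electrophoresis.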

In test [17] the target is Estrogen-related receptor gamma (Homo sapiens) (UniProt P62508). Nature of the test: ATG_ERRg_TRANS: Attagene TRANS-FACTORIAL HepG2 Assay for human Estrogen-Related Receptor gamma (ERRg) (AID 2282977).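 Note: hits increase reporter signal over DMSO so potencies reflect activators.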 The settings on record: HepG2 Attagene TRANS reporter, ERRg transactivation. Put shortly:
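Exogenous NR-Gal4 chimera activity measured as reporter transcript induction after 24 h in transiently transfected HepG2 cells. RNA reverse-transcribed, PCR-amplified, 6-FAM-labelled and resolved by capillary electrophoresis; increase over DMSO baseline.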

Test [18] addresses Estrogen receptor (Homo sapiens) (UniProt P03372). Nature of the test: ATG_ERa_TRANS: Attagene TRANS-FACTORIAL HepG2 Assay for human Estrogen Receptor alpha (ERa) (AID 2282970). The settings on record: HepG2 Attagene TRANS ERa GAL4 reporter, mRNA. In short, it runs like this:
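Reporter transcripts were measured 24 h after dosing by RT-PCR with fluorescent primer extension and capillary electrophoresis. The system is transiently transfected HepG2 expressing exogenous NR-Gal4 chimeras driving GAL4-UAS reporters; DMSO is the baseline.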

Test [19] in a line: ATG_M_32_TRANS: Attagene TRANS-FACTORIAL HepG2 Assay for M32 Transcription Factor (Internal Marker) (AID 2282984). The settings on record: HepG2 Attagene TRANS M32 internal marker reporter. Put shortly: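 Internal-marker readout from a multiplexed transcription reporter panel. HepG2 cells were transfected with GAL4-UAS reporter units, treated 24 hours, and reporter transcript levels determined by fluorescence after RT-PCR and capillary separation.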

The term AC50 denotes the concentration giving half of the maximal activity seen.

Chain of Bile acid receptor (Homo sapiens) (Q96RI1 whole entry, looked up, the tested form may be a part): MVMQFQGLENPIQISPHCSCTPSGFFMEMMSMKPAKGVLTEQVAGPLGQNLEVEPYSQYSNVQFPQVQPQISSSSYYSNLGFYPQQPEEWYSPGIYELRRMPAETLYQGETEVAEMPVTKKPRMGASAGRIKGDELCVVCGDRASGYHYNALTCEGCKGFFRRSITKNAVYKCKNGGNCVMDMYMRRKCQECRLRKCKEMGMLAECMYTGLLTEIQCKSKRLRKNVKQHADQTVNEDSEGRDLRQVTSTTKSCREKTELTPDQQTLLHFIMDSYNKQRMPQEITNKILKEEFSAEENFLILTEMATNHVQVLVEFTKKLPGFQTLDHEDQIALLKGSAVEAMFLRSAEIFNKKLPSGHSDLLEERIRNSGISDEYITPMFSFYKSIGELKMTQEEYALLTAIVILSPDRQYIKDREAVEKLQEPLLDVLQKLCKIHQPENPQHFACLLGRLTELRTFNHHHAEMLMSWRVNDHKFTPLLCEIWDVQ
Chain of Nuclear receptor subfamily 4 group A member 2 (Homo sapiens) (P43354 whole entry, looked up): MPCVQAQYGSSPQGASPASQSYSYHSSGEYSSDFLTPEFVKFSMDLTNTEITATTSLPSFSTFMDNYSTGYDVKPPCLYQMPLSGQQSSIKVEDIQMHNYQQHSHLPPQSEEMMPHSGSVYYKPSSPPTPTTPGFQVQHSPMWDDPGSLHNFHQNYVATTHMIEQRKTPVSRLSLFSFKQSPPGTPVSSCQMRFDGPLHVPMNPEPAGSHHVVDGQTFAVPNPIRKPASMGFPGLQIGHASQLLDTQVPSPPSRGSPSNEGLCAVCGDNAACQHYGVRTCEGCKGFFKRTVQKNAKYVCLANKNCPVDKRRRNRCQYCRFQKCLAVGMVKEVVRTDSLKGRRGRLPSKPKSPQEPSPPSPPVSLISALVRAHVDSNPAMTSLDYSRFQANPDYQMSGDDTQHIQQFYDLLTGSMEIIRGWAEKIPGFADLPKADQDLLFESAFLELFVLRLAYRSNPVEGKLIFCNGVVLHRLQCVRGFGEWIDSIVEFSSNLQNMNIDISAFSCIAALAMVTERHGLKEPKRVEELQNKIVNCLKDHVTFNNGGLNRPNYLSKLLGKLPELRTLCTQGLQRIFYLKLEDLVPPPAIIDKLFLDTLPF
Chain of Nuclear respiratory factor 1 (Homo sapiens) (Q16656 whole entry, looked up): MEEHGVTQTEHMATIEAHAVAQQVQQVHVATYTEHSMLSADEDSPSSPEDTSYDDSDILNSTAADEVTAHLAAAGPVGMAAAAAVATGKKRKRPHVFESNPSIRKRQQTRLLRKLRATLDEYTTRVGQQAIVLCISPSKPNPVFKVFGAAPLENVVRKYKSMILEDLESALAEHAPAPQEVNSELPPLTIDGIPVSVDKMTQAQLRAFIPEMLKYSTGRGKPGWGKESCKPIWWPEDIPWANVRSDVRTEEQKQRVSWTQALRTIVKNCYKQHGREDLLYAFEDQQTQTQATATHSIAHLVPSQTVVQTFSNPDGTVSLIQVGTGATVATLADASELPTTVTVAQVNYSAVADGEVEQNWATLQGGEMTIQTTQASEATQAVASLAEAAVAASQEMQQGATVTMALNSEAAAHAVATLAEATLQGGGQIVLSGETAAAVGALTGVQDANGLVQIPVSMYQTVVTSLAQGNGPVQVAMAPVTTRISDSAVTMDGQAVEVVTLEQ
Chain of Oxysterols receptor LXR-alpha (Homo sapiens) (Q13133 whole entry, looked up, the tested form may be a part): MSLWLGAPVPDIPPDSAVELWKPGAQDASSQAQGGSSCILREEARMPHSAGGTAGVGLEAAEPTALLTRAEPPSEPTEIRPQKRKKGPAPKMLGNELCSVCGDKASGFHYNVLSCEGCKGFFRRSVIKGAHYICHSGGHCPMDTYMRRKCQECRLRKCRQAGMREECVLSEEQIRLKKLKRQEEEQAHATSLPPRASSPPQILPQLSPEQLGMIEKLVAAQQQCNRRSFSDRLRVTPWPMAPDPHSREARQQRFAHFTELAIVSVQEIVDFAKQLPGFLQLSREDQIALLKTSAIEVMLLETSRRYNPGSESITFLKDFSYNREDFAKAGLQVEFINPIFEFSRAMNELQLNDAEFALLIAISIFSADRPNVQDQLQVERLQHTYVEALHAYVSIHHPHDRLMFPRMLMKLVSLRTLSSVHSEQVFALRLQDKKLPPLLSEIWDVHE
Chain of Transcriptional activator Myb (Homo sapiens) (P10242 whole entry, looked up): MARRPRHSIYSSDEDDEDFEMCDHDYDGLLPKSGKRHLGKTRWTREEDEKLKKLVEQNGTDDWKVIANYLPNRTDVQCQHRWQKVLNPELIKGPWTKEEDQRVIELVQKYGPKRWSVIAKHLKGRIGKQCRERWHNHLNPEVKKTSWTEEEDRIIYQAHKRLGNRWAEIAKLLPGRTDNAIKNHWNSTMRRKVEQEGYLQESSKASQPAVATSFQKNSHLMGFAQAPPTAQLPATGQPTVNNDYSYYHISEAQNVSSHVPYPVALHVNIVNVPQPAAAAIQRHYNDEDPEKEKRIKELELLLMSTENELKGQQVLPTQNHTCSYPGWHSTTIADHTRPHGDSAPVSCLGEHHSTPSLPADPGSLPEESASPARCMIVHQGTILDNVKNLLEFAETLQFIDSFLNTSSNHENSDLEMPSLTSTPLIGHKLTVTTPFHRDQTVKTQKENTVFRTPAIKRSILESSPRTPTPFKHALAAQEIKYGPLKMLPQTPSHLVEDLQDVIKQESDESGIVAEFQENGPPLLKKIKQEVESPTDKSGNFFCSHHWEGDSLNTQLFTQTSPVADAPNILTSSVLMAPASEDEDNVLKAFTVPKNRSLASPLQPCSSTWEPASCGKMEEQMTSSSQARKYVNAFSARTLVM
Chain of X-box-binding protein 1 (Homo sapiens) (P17861 whole entry, looked up): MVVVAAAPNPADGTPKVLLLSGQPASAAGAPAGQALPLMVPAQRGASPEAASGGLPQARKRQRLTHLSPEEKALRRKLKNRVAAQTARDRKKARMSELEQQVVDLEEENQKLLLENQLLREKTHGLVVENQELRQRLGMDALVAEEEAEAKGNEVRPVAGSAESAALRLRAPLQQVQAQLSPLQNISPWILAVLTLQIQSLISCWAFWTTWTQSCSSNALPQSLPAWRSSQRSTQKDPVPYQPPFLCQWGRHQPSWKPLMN
Chain of Hepatocyte nuclear factor 4-alpha (Homo sapiens) (P41235 whole entry, looked up, the tested form may be a part): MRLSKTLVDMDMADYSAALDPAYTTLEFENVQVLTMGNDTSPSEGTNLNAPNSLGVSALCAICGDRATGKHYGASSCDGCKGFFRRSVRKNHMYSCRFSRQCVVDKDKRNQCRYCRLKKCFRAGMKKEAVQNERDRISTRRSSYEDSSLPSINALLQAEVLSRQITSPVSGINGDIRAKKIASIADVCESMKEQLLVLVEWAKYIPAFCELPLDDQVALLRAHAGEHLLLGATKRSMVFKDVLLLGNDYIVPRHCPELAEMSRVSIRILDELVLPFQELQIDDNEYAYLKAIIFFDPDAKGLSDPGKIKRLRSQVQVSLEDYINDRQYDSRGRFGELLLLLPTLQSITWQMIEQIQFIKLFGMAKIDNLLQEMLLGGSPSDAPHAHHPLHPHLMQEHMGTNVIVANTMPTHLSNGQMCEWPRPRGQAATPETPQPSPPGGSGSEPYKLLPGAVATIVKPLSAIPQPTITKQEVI

For `O=C(O)CCCCCCCCC(=O)O`, the call in [1], in test [2], in test [3], in test [4], in test [5] and in [6] was inactive. Also, the call in test [7], in [8], in test [9] and in [10] was inactive.

Take `CCCCCCCC(=O)OCC(O)CO` (stereo unspecified): the result in [11], in [12], in [3], in test [13], in test [14] and in [15] was inactive. Moreover, the outcome in [7], in test [16], in [9] and in test [10] was inactive.

Take `CCCCCC(=O)CC`: the compound was called inactive in test [11], in test [1], in test [3], in [5], in test [7] and in [8]. In addition, the compound was classed as inactive in [9] and in [10].

Consider `COc1cc([C@@H]2c3cc4c(cc3[C@@H](O[C@@H]3O[C@@H]5CO[C@@H](C)O[C@H]5[C@H](O)[C@H]3O)[C@H]3COC(=O)[C@H]23)OCO4)cc(OC)c1O`, for which the compound was called inactive in test [11], in test [1], in [3], in test [17], in [5] and in test [7]. The compound was called inactive in test [8] and in [10].

For `CC(C)CCCCCCc1ccc(OCCOCCO)cc1`, the call in test [11], in test [1], in test [18], in test [3], in test [4] and in test [17] was inactive. Further, the result in [8], in test [9] and in test [10] was inactive.

`Cc1ccc(-c2ccccc2)cc1`: the outcome in test [11], in test [1], in test [2], in test [3], in test [8] and in [16] was inactive. The compound was classed as inactive in [10].

`CN(C)c1cccc(O)c1`: the compound was classed as inactive in [11], in test [1], in [2], in test [3], in test [13] and in [4]. Further, the compound was called inactive in test [14], in test [6], in [19], in test [16], in [9] and in test [10].

`NCCNc1cccc2ccccc12`: the call in test [11], in test [2], in [14], in test [6], in test [15] and in test [7] was inactive. Moreover, the compound was called inactive in test [8], in test [19], in [16], in test [9] and in test [10]. In addition, the concentration at half-maximal activity (AC50) in test [1] was 155 µM (active); in test [3], 161 µM (active).

For the compound `O=C(Nc1ccc([N+](=O)[O-])cc1)Nc1ccc([N+](=O)[O-])cc1` (tested in a mixture with another compound), the compound was classed as inactive in test [11], in test [1], in test [3], in [14], in [5] and in test [15]. Moreover, the call in test [8], in test [19] and in test [10] was inactive.
